Source: PubChem BioAssay
eIF4H FP inh: inhibitors of RNA binding by human eIF4H; eIF4H fluorescence polarization binding assay; inhibition, % at 35 µM; hit rate 0.94% among 290,000; AID 2012;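 note: calls also rest on retests at 20 µM and on dose response follow-up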
PABP polyA inh: PABP-poly(A) binding inhibition; P11940; PABP-poly(A) RNA binding, fluorescence polarization; inhibition, % at 35 µM; hit rate 1% among 290,000;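 note: calls also rest on retests at 20 µM and on dose response follow-up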
PERK inh: inhibitors of human PERK kinase; CHO PERK-DD fusion, SEAP luminescence translation reporter; inhibition, % at 5.6 µM; hit rate 0.17% among 220,000; AID 1416;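 active = inhibition above the mean inhibition of all tested compounds plus 3 SD, set separately per screening campaign, cut at about 2.9% in these data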;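 note: PERK kinase domain activated by AP20187 dimerizer at 100 nM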
PABP1 MLLE inh: inhibitors of microRNA-mediated deadenylation, human PABP1 MLLE binding. hit rate 0.36% among 360,000. GST-MLLE / FITC-PAM2 fluorescence polarization. inhibition, % at 20 µM. P11940; in the data active = inhibition above about 35%, passing the limit was not always enough
eIF4E 4G PPI: eIF4E/eIF4G interaction inhibition in translation initiation. TR-FRET eIF4E-eIF4GI(517-606) binding, 2 h. P63073+Q04637. inhibition, % at 21.7 µM. hit rate 0.37% among 220,000;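 active = inhibition above about 30%, limit read from the data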
PfM18AAP inh-1: blocks P. falciparum M18 aspartyl aminopeptidase; recombinant PfM18AAP, H-Glu-NHMec fluorogenic cleavage; hit rate 1.2% among 290,000; inhibition, % at 7.35 µM;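 active = inhibition above the campaign mean inhibition over all tested compounds plus 3 SD, cut at about 28% in these data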
PfM18AAP inh-2: confirmation of Plasmodium falciparum M18 aspartyl aminopeptidase inhibitors; AID 2170; inhibition, % at 7.35 µM; hit rate 28% among 2,400; recombinant PfM18AAP, H-Glu-NHMec fluorogenic cleavage; shares compounds with PfM18AAP inh-1;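 active = mean inhibition over replicate wells above the hit cutoff set for the earlier primary screen, cut at about 29% in these data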
CTSL1 confirm: Cathepsin L (human) inhibition, confirmation. shares compounds with PfM18AAP inh-1. purified cathepsin L1, Z-Leu-Arg-MCA fluorescence. inhibition, % at 5.96 µM. 2,400 tested, under 10 active. AID 2178;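 active = average inhibition across replicates above the hit cutoff set in the earlier primary screen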
Hits are given with their value. In the library only some 2.4% were active in any assay of this set; here they are far more common. Unless noted, the rule behind the calls is not given here.

CCN(CC)c1ccc(-n2c(C)cc(C=O)c2C)cc1 was read as eIF4H FP inh inactive, PABP polyA inh inactive, PERK inh inactive, PABP1 MLLE inh inactive, eIF4E 4G PPI inactive, PfM18AAP inh-1 33.2, PfM18AAP inh-2 inactive and CTSL1 confirm inactive.
`CCn1ncc(Cl)c1C(=O)Nc1cc(Cl)ccc1Cl` gave eIF4H FP inh inactive, PABP polyA inh inactive, PERK inh inactive, PABP1 MLLE inh inactive, eIF4E 4G PPI inactive and PfM18AAP inh-1 inactive.
CCOCCCn1c(=O)c2ccccc2n2c(=S)[nH]nc12 was read as eIF4H FP inh inactive, PABP polyA inh inactive, PABP1 MLLE inh inactive, PfM18AAP inh-1 46.0, PfM18AAP inh-2 inactive and CTSL1 confirm inactive.
For CCN1CCc2c(sc(NC(=O)c3ccc(S(=O)(=O)N(CC)c4ccccc4)cc3)c2C(N)=O)C1 the results were eIF4H FP inh inactive, PABP polyA inh inactive, PABP1 MLLE inh inactive, PfM18AAP inh-1 36.1, PfM18AAP inh-2 inactive and CTSL1 confirm inactive.
Screening NC(=O)C1CCN(C(=O)c2ccc(NS(=O)(=O)c3ccc(F)c(F)c3)cc2)CC1 returned PABP1 MLLE inh inactive.
For CC(=O)C1CCC2C3C=CC4=CC(=O)CCC4(C)C3CCC12C (centres undefined) the results were PABP1 MLLE inh inactive.
Cc1cc(SCC(=O)N/N=C/c2ccc(O)c(O)c2O)c(C)cc1Br was read as eIF4H FP inh 93, PABP polyA inh 60, PERK inh inactive, PABP1 MLLE inh inactive, eIF4E 4G PPI inactive, PfM18AAP inh-1 53, PfM18AAP inh-2 inactive and CTSL1 confirm inactive.
Screening CCC(CC)c1nnc(NC(=O)c2ccc3c(c2)OCO3)s1 returned eIF4H FP inh inactive, PABP polyA inh inactive, PABP1 MLLE inh inactive, PfM18AAP inh-1 36, PfM18AAP inh-2 inactive and CTSL1 confirm inactive.
Screening O=C(CNC(=O)c1cccs1)NCC(=O)OCC(=O)c1ccc([N+](=O)[O-])cc1 returned eIF4H FP inh inactive, PABP polyA inh inactive, PERK inh inactive, PABP1 MLLE inh inactive, eIF4E 4G PPI inactive, PfM18AAP inh-1 46.2, PfM18AAP inh-2 inactive and CTSL1 confirm inactive.
CCOC(=O)c1c(/N=C/c2ccccc2O)sc2c1CCC2 was read as eIF4H FP inh inactive, PABP polyA inh inactive, PERK inh inactive, PABP1 MLLE inh inactive, eIF4E 4G PPI inactive and PfM18AAP inh-1 inactive.
`Cc1ccc(S(=O)(=O)N/N=C/c2ccc(O)c(O)c2)cc1[N+](=O)[O-]` gave eIF4H FP inh inactive, PABP polyA inh inactive, PERK inh inactive, PABP1 MLLE inh inactive, eIF4E 4G PPI inactive, PfM18AAP inh-1 54, PfM18AAP inh-2 45 and CTSL1 confirm inactive.
For Cn1c(CO)cnc1S(=O)(=O)Cc1c(Cl)cccc1Cl the results were eIF4H FP inh inactive, PABP polyA inh inactive, PABP1 MLLE inh inactive and PfM18AAP inh-1 inactive.
CCn1c(SCc2c(Cl)cccc2Cl)nc2nc3c(cc2c1=O)CCCC3 was read as PABP1 MLLE inh inactive.
Cc1ccccc1NC(=O)C1CCN(c2cnccn2)CC1 was read as eIF4H FP inh inactive, PABP polyA inh inactive, PERK inh inactive, PABP1 MLLE inh inactive, eIF4E 4G PPI inactive and PfM18AAP inh-1 inactive.
`O=C(Nc1ccc2c(c1)CCC2)c1cc(S(=O)(=O)N2CCN(c3ccccc3)CC2)ccc1Cl` gave eIF4H FP inh inactive, PABP polyA inh inactive, PERK inh inactive, PABP1 MLLE inh inactive, eIF4E 4G PPI inactive and PfM18AAP inh-1 inactive.
Screening Cc1cccc(NC(=O)NNC(=O)c2cc3occc3[nH]2)c1C returned eIF4H FP inh inactive, PABP polyA inh inactive, PABP1 MLLE inh inactive, PfM18AAP inh-1 46, PfM18AAP inh-2 inactive and CTSL1 confirm inactive.
Screening COc1ccc(C)cc1NC(=O)C1CCN(S(=O)(=O)c2cccc3cccnc23)CC1 returned eIF4H FP inh inactive, PABP polyA inh inactive, PERK inh inactive, PABP1 MLLE inh inactive, eIF4E 4G PPI inactive and PfM18AAP inh-1 inactive.
Screening NNC(=O)c1cc(O)c(O)c(O)c1 returned eIF4H FP inh inactive, PABP polyA inh inactive, PERK inh inactive, PABP1 MLLE inh inactive, eIF4E 4G PPI inactive, PfM18AAP inh-1 65.4, PfM18AAP inh-2 44.3 and CTSL1 confirm inactive.
`CCOC(=O)C1=C(N)n2c(s/c(=C\c3cccs3)c2=O)=C(C(=O)OCC)C1c1cccs1` (centres undefined) gave eIF4H FP inh inactive, PABP polyA inh inactive, PERK inh inactive, PABP1 MLLE inh inactive, eIF4E 4G PPI inactive and PfM18AAP inh-1 inactive.
`CCOc1cc(C(=O)NC(=S)Nn2cnnc2)cc(OCC)c1OCC` gave eIF4H FP inh inactive, PABP polyA inh inactive, PERK inh inactive, PABP1 MLLE inh inactive, eIF4E 4G PPI inactive, PfM18AAP inh-1 75.3, PfM18AAP inh-2 75.3 and CTSL1 confirm inactive.
Screening COC(=O)c1nn(C)c(=O)[nH]c1=O returned PABP1 MLLE inh inactive.
CC(=O)NC(Cc1ccccc1)C(=O)N1CCN(C(=O)c2cccs2)CC1 (centres undefined) was read as eIF4H FP inh inactive, PABP polyA inh inactive, PERK inh inactive, PABP1 MLLE inh inactive, eIF4E 4G PPI inactive and PfM18AAP inh-1 inactive.
Cc1cccc(C)c1-n1c(C)cc(/C=N\Nc2ccc([N+](=O)[O-])cn2)c1C was read as eIF4H FP inh inactive, PABP polyA inh inactive, PERK inh inactive, PABP1 MLLE inh inactive, eIF4E 4G PPI inactive, PfM18AAP inh-1 51, PfM18AAP inh-2 inactive and CTSL1 confirm inactive.
Screening O=C1/C(=C/c2cccnc2)SC(=S)N1Nc1ccccc1 returned eIF4H FP inh inactive, PABP polyA inh inactive, PERK inh inactive, PABP1 MLLE inh inactive, eIF4E 4G PPI inactive, PfM18AAP inh-1 37, PfM18AAP inh-2 inactive and CTSL1 confirm inactive.
Cc1nc(SCC(=O)NCc2ccco2)c2c(C)c(C)sc2n1 was read as eIF4H FP inh inactive, PABP polyA inh inactive, PERK inh inactive, PABP1 MLLE inh inactive, eIF4E 4G PPI inactive and PfM18AAP inh-1 inactive.
For O=C(CSc1nc2[nH]ncc2c(=O)[nH]1)c1ccccc1 the results were eIF4H FP inh inactive, PABP polyA inh inactive, PERK inh inactive, PABP1 MLLE inh inactive, eIF4E 4G PPI inactive, PfM18AAP inh-1 47.8, PfM18AAP inh-2 40.3 and CTSL1 confirm inactive.
Screening CCOC(=O)C1=CNS(=O)(=O)NC1c1ccc2ccccc2c1 (centres undefined) returned PABP1 MLLE inh inactive.
COc1ccc(C(C)=NOC(=O)c2c(-c3ccccc3Cl)noc2C)cc1CN1CCOCC1 was read as PABP1 MLLE inh inactive.
